Bioassay records from PubChem.
G9a inh – G9a (human) methyltransferase inhibition; Q96KQ7; G9a H3K9 monomethylation, AlphaScreen, 2 h; Potency, µM (doses to about 102 µM), actives largely listed as inhibitors; 350,000 tested, 8.8% active; note: nearly all actives have a fitted effect of over 75% in size
Target sequence (Q96KQ7 913-1193 limits assumed): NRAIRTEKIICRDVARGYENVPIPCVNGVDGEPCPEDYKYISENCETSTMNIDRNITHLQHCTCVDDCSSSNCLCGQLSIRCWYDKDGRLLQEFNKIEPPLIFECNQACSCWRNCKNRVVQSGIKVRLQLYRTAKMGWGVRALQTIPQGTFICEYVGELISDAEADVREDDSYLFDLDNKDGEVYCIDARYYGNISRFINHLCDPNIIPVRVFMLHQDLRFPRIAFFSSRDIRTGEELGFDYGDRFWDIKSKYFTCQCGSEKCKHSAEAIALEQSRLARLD
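AlphaScreen detection with an anti-monomethyl H3K9 antibody quantified product after a 2 h room-temperature reaction containing 500 nM biotinylated H3K9 peptide, 20 µM SAM and 20 nM enzyme, which had been preincubated 15 min with compound.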
HP1b binding inh – blocks HP1-beta chromodomain binding to methylated histone tails; AlphaScreen HP1-beta / biotin-H3K9me3 peptide binding; AID 540317; Potency, µM (top dose mostly 114 µM), usual class: inhibitors; 390,000 tested, 0.56% active; P83916; note: nearly all actives have a fitted effect of over 70% in size
Target sequence (P83916 whole entry, looked up): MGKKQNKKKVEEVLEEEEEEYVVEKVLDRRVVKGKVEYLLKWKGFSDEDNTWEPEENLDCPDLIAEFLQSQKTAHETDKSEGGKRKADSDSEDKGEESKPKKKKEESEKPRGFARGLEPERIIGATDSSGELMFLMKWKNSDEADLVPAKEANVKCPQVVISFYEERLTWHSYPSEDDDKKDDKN
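AlphaScreen: HP1-beta (50 nM) preformed 30 min with biotin-H3(1-18)K9me3 peptide (50 nM) in PBS pH 7.4, 0.01% Tween-20. Compound added for 30 min at RT, then streptavidin donor/nickel chelate acceptor beads (10 ug/mL) for 30 min.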
JMJD2A Tudor inh – JMJD2A Tudor domain (human) inhibition. O75164. AlphaScreen JMJD2A-Tudor / H3K4me3 peptide binding. 390,000 tested, 4.4% active. Potency, µM (series often up to 114 µM), hits mostly inhibitors; note: nearly all actives have a fitted effect of over 50% in size
PI5P4K alpha inh – blocks human PI5P4K alpha kinase activity; P48426; PI5P4Kalpha enzyme, ADP-Glo luminescence, 60 min; active compounds read low; max response, %; 330,000 tested, 1.2% active; AID 652105; active = max response of -50% or lower; inconclusive = between -30% and -50%; inactive = -30% or higher; note: value at the top dose of about 77 µM
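Compounds were pin-transferred onto PI5P4Kalpha and substrate in HEPES pH 7.4 buffer with EGTA, CHAPS and 5% DMSO. ATP (5 microM final) started the reaction, which ran 60 minutes at room temperature before ADP-Glo detection.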
PLK1 PBD inh – inhibitors of human PLK1 polo-box domain binding; Potency, µM, actives largely listed as inhibitors; Plk1 PBD binding of FITC phosphopeptide, fluorescence polarization; 360,000 tested, 2.8% active; AID 720504; P53350; note: series mostly up to about 57 µM; nearly all actives have a fitted effect of over 65% in size
BAZ2B inh – inhibitors of human BAZ2B bromodomain. Q9UIF8. AlphaScreen BAZ2B-H3K14Ac peptide displacement. Potency, µM (top dose mostly 114 µM), hits mostly inhibitors. 360,000 tested, 4.4% active; note: nearly all actives have a fitted effect of over 60% in size
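Inhibition is scored as reduced AlphaScreen emission. The BAZ2B/b-H3(5-23)K14Ac complex (50 nM each) in PBS pH 7.4, 0.01% Tween-20 meets compound (up to 110 uM) for 30 min at RT before bead addition.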
A number is an active result; – = inactive; ? = inconclusive; · = not tested or not shown; [ ] = dose if it differs, or a comment. An excerpt weighted towards active compounds, which were near 12% of everything screened. Unless noted, calls come from the whole dose curve; as a rule, active = well fitted curve in the direction sought with a large enough effect; inconclusive = small, poorly fitted or top-dose-only effect, or another doubt; inactive = no such curve, though single readings can be large; an effect the other way counts as inactive or inconclusive.

SMILES	G9a inh	HP1b binding inh	JMJD2A Tudor inh	PI5P4K alpha inh	PLK1 PBD inh	BAZ2B inh
COc1ccccc1CNS(=O)(=O)c1ccc2[nH]cc(C(=O)O)c(=O)c2c1	–	?	40µM	–	–	–
CC(CN1CCCC1)OC(=O)c1ccccc1Cl (stereo not drawn)	?	–	–	–	–	–
CN(CC(=O)Nc1ccc(F)cc1)C(=O)CSc1nccn1C	50µM	–	–	–	–	–
Cc1ccc(OCCN2CCCC2)cc1	22µM	?	18µM	–	–	–
O=C(Nc1ccc(F)cc1)c1cccc(N2C(=O)C3C4CCC(C4)C3C2=O)c1 (stereo not drawn)	3.2µM	–	–	–	–	–
Cc1ccc(C(=O)NC(c2ccccc2)C(Cl)Cl)cc1 (stereo not drawn)	50.1µM	–	–	–	–	–
CC(C)c1ccc(NC(=O)CSc2nc3ccccc3nc2Cc2ccccc2)cc1	–	–	–	·	·	–
Cc1ccc(-c2nc3ccccc3nc2-c2ccccc2)cc1	·	–	–	–	–	–
CC1CN(CCOCCOc2ccccc2-c2ccccc2)CC(C)O1 (stereo not drawn)	1.8µM	?	10µM	–	–	22µM
Cc1ccc(C(C)C)c(OC(C)C(=O)NCC2(N(C)C)CCCCC2)c1 (stereo not drawn)	?	–	–	·	·	–
O=C(NCc1ccccn1)c1ccc2c(=O)n(CCc3ccccc3)c(=O)[nH]c2c1	?	–	–	?	–	–
COc1ccc2nc(N=Nc3ccc(O)c4ccccc34)sc2c1	3.2µM	?	?	?	–	2.8µM
COc1cc(C(C(=O)NC(C)(C)C)N(Cc2ccccc2)C(=O)c2cnccn2)cc(OC)c1OC (stereo not drawn)	–	–	–	·	–	–
Cc1ccc(S(=O)(=O)N2CCN(C(=O)c3ccc(N4CCCCC4)c([N+](=O)[O-])c3)CC2)cc1	31.6µM	–	?	–	–	?
Cn1c(CCn2ccccc2=O)nc2cc(NC(=O)COc3ccccc3)ccc21	–	–	–	–	–	–
Cc1ccc(F)cc1N=Cc1c(O)c2ccccc2oc1=O	79µM	–	–	–	–	–
CCCCC1(C)OC(=O)C(=Cc2ccc(N(CC)CC)cc2)C(=O)O1 (stereo not drawn)	71µM	–	?	–	?	56µM
COC(=O)c1cnc2c(C(F)(F)F)cccc2c1OC	–[12.7 µM]	–	–	–	–	–
CNC(=S)N(Cc1ccc(OC)cc1)Cc1cc2ccc(C)cc2[nH]c1=O	–	?	–[11.4 µM]	–	24µM	–
Cc1ccc2oc(=O)n(Cc3ccccc3OC(C)C)c2c1	–	–	–	·	–	–
Cc1ccc(Cl)cc1NC(=O)CCn1c(=O)c2cccn2c2cccnc21	–	–	–	·	·	–
COc1ccc(/C=C(/C#N)C(=O)Nc2cccc([N+](=O)[O-])c2)cc1C(=O)O	45µM	–	–	–	–	?
COc1ccccc1C(=O)N1CCN(C(=O)[C@H]2O[C@@H](n3ccc(=O)[nH]c3=O)[C@H](O)[C@@H]2O)CC1	·	·	·	–	–	·
COc1cccc(N2CCN(S(=O)(=O)c3ccc4c(c3)NC(=O)C(C)C(=O)N4)CC2)c1 (stereo not drawn)	?	–	–	–	–	–
COc1ccc(/C(O)=C2/C(=O)C(=O)N(c3ccccn3)C2c2cccc(Cl)c2)cc1 (stereo not drawn)	79µM	–	–	–	–	–
SMILES	G9a inh	HP1b binding inh	JMJD2A Tudor inh	PI5P4K alpha inh	PLK1 PBD inh	BAZ2B inh
COC(=O)Cn1c(SCc2ccccc2)nc2ccccc21	–	–	–[11.4 µM]	–	26.7µM	–
CCN(CC)CCCn1c2c(c(SCC(=O)Nc3ccc(F)c(F)c3)nc1=O)CCC2	–	–	–	–	–	–
Cc1cccc(C(=O)Nc2nc(-c3ccc(Br)cc3)ns2)c1	?	–	–	·	·	–
C[C@@H]1CN([C@H](C)CO)C(=O)CCCn2cc(nn2)CO[C@H]1CN(C)S(=O)(=O)c1ccccc1C#N	·	·	·	–	–	·
CCOC(=O)C(C)(C)Oc1cccc2c1S(=O)(=O)c1ccccc1-2	·	–	–	–	–	·
CCCOc1ccc(C(=O)Nc2ccc(NC(=O)c3ccccc3)c(Br)c2)cc1	–	–	–	·	·	–
CCN1C(=NCCN2CCOCC2)N[C@@H](CCc2ccccc2)C(C(=O)OC)=C1C	–[12.7 µM]	·	·	·	·	–
CCn1c(SCC(=O)c2ccc(CNC(C)=O)o2)nnc1-c1cccs1	17.8µM	–	?	·	–	–
CN1C(=O)/C(=C2/C=CC=CN2C)OC1=S	32µM	?	–	–	?	–
CCC(CC)N1CCN(C(=O)c2cccc(Cl)c2)CC1	7.9µM	?	20µM	–	–	56µM
CCOc1ccccc1N1CCN(c2nc3ccccc3nc2C(C#N)C(=O)OC)CC1 (stereo not drawn)	·	–	–	–	–	–
O=C1/C(=C\c2c(NCCOCCO)nc3ccccn3c2=O)SC(=S)N1Cc1ccco1	40µM	–	–	–	–	?
Cc1c(NC(=O)c2cc(=O)[nH]c3ccccc23)c(=O)n(-c2ccccc2)n1C	–[12.7 µM]	–	–	·	–	–
O=C(CN1CC(=O)Oc2ccccc21)OCC(=O)c1ccc(F)cc1	?	–	10µM	–	–	8.9µM
COc1cc(NS(=O)(=O)c2cccc([N+](=O)[O-])c2)c2ncccc2c1	·	·	56µM	·	·	·
N#C/C(=C(/O)c1ccc(-c2cccc([N+](=O)[O-])c2)o1)c1nc2ccccc2s1	44.7µM	–	?	-53.4	21.2µM	44.7µM
O=C(Cn1nc(Cl)nc1Cl)c1ccccc1	–	–	?	–	17µM	–
COc1cc(C(=O)OCc2cc(=O)oc3c(C)c(C)ccc23)ccc1OC(F)F	–	–	?	–	24µM	–
N#C/C(=C(/O)c1ccc([N+](=O)[O-])cc1)c1nnc2n1CCCCC2	50µM	–	28µM	–	–	?
CN(C)CCN(C(=O)c1ccc(S(=O)(=O)N(C)c2ccccc2)cc1)c1nc2cc3c(cc2s1)OCCO3	40µM	–	?	–	–	?
Cc1[nH]n(-c2ccccc2)c(=O)c1C=Nc1ccc(S(=O)(=O)N(C)C)cc1	–	–	–	–	–	–
CCCNC(=O)c1ccc(Cl)cc1Cl	50µM	–	–	–	–	–
O=C1C=C(c2ccoc2)N2CCC[C@H]2C1	·	–	–	–	–	·
CCN(CCNCC(O)COc1ccccc1C(C)C)c1cccc(C)c1 (stereo not drawn)	10µM	?	0.794µM	–	–	28.2µM
